{"source": "PubChem BioAssay AID1053124", "about": "(Broad Institute, 2014)", "note": "Measured potencies and affinities stand elsewhere. Active and inactive are the calls of the source.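 Rule for the calls: active = cell killing whose fitted half-effect concentration is at most twice the top valid dose tested; inconclusive = flat curve with 30 to 70% killing, or a poor fit; inactive = effect in the rising direction, plus the rest.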"}
{"test": "viability loss in A549 lung cells – cell-based, ATP luminescence, cherry-pick, set 2, cytotoxicity control, dose response (AID 1053124)", "details": "ATP luminescence (CellTiter-Glo), 72 h; series mostly up to 26 µM"}
{"smiles": "CC(C)c1ccc(/C=C2\\Oc3c(ccc(O)c3CN3CCN(C)CC3)C2=O)cc1", "outcome": "inactive"}
{"smiles": "O=c1[nH]c2ccccc2nc1/C=C/c1ccccc1", "outcome": "inactive"}
{"smiles": "CCc1cccc(C)c1NC(=S)NCc1ccc2c(c1)cc(C)n2C", "outcome": "inactive"}
{"smiles": "Cc1ccc2[nH]c3ccccc3c(=O)c2c1", "outcome": "inactive"}
{"smiles": "N#Cc1c2ccc(O)cc2n2ccccc12", "outcome": "inactive"}
{"smiles": "O=C(COC(=O)c1cc(S(=O)(=O)N2CCCCC2)ccc1N1CCOCC1)c1ccccc1Cl", "outcome": "inactive"}
{"smiles": "Cc1ccc(S(=O)(=O)Nc2ccc(Nc3ccccc3)cc2)cc1", "outcome": "inactive"}
{"smiles": "C#CCOc1ccc(C2C(C#N)=C(N)Oc3cc(O)ccc32)cc1", "note": "(stereo not given)", "outcome": "inactive"}
{"smiles": "CCn1c(=N)c(S(=O)(=O)c2ccccc2)cc2c(=O)n3ccccc3nc21", "outcome": "inactive"}
{"smiles": "CCC(C)n1c(=N)c(C#N)cc2c(=O)n3cc(C)ccc3nc21", "note": "(stereo not given)", "outcome": "inactive"}
{"smiles": "CCNC(=O)c1cc2c(=O)n3cccc(C)c3nc2n(Cc2ccc(C)cc2)c1=N", "outcome": "inactive"}
{"smiles": "CCOC(=O)c1cc(-c2ccccc2)sc1NC(=O)CSc1nnc(N)s1", "outcome": "inactive"}
{"smiles": "COc1ccc(CCNC(=O)CSc2cn(Cc3cccc(C)c3)c3ccccc23)cc1OC", "outcome": "inactive"}
{"smiles": "COCCNC(=O)c1cc2c(=O)n3cccc(C)c3nc2n(Cc2ccncc2)c1=N", "outcome": "inactive"}
{"smiles": "Cc1cc(-n2c(=O)c(C#N)cc3c(=O)n4ccccc4nc32)no1", "outcome": "inactive"}
{"smiles": "Cn1cc(C(c2ccccc2OCC(=O)O)c2cn(C)c3ccccc23)c2ccccc21", "outcome": "inactive"}
{"smiles": "Cc1ccc2c(c1)-c1c(cnn1CC(=O)Nc1ccccc1N1CCN(C)CC1)CO2", "outcome": "inactive"}
{"smiles": "Clc1cccc(CN2CCN(Cc3nc(CCc4ccccc4)no3)CC2)c1", "outcome": "inactive"}
{"smiles": "O=C(NCc1ccc(F)cc1)C1CCCN1C(=O)Nc1cccc(F)c1", "note": "(stereo not given)", "outcome": "inactive"}
{"smiles": "CCOC(=O)c1oc2c(CN3CCN(CCO)CC3)c(O)c(CC)cc2c(=O)c1-c1nc2ccccc2s1", "outcome": "inactive"}
{"smiles": "O=c1oc2c(CN3CCN(CCO)CC3)c(O)ccc2cc1-c1ccccn1", "outcome": "inactive"}
{"smiles": "N=c1oc2cc(O)ccc2cc1C(=O)Nc1nc2ccccc2s1", "outcome": "inactive"}
{"smiles": "COc1ccc(Br)c(Cn2c(C)c(C(=O)NCc3ccc4c(c3)OCCO4)sc2=O)c1", "outcome": "inactive"}
{"smiles": "CC(C)N1CCc2c(sc(NC(=O)Cc3ccccc3)c2C#N)C1", "outcome": "inactive"}
{"smiles": "CSc1ccc(Cn2c(C)c(C(=O)NCCC#N)sc2=O)cc1", "outcome": "inactive"}
{"smiles": "COCCNC(=S)N/N=C/c1ccc(-c2ccc([N+](=O)[O-])cc2)o1", "outcome": "inactive"}
{"smiles": "O=C(CCCn1c(=O)c2sccc2n(Cc2cc(=O)n3ccccc3n2)c1=O)NCc1ccco1", "outcome": "inactive"}
{"smiles": "CCC(C)NC(=S)N1CCN(Cc2ccc3c(c2)OCO3)CC1", "note": "(stereo not given)", "outcome": "inactive"}
{"smiles": "CCOc1ccc2nc(NCCCNS(=O)(=O)c3ccc(C)cc3)c(C#N)cc2c1", "outcome": "inactive"}
{"smiles": "CCOc1ccc(S(=O)(=O)Nc2ccc(C(=O)N(CC)CC(=O)NCc3cccs3)cc2)cc1", "outcome": "inactive"}
{"smiles": "Cc1nc2ccc(S(=O)(=O)Nc3ccc(-c4nc5cccnc5s4)cc3)cc2s1", "outcome": "inactive"}
{"smiles": "CC1=C(C(=O)N2CCN(c3cc(C)ccc3C)CC2)C2(CCCCC2)OC1=O", "outcome": "inactive"}
{"smiles": "COc1cc(C(c2c(C(=O)O)[nH]c3ccccc23)c2c(C(=O)O)[nH]c3ccccc23)ccc1OCc1ccccc1", "outcome": "inactive"}
{"smiles": "CCOCCCNc1nc2nc3ccc(C)cn3c(=O)c2cc1C(=O)NCC1CCCO1", "note": "(stereo not given)", "outcome": "inactive"}
{"smiles": "CCCOc1c(Br)cc(C2C3=C(CCCC3=O)N(C)C3=C2C(=O)CCC3)cc1OC", "outcome": "inactive"}
{"smiles": "CN1CCN(c2nc3ccccn3c(=O)c2/C=C(\\C#N)S(=O)(=O)c2ccccc2)CC1", "outcome": "inactive"}
{"smiles": "CCOC(=O)C1CCCN(CCCc2ccccc2)C1", "note": "(stereo not given)", "outcome": "inactive"}
{"smiles": "CCN(CC)c1ccc2cc(S(=O)(=O)c3ccc(Cl)cc3)c(=O)oc2c1", "outcome": "inactive"}
{"smiles": "Cc1c(C(=O)NCc2cccc(C(F)(F)F)c2)sc(=O)n1Cc1ccc(C(=O)N(C)C)cc1", "outcome": "inactive"}
{"smiles": "CCCN1CCN(C(=O)c2ccc(CS(=O)c3ccc(Br)cc3)o2)CC1", "note": "(stereo not given)", "outcome": "inactive"}
